Compound activity from PubChem.
FXN GAA850 act – activators of GAA850 frataxin (FXN) promoter; AID 540364; 360,000 tested, 0.56% active; activation, % at 6 µM; HEK293 lucGAA850 FXN promoter luciferase reporter, 24 h; percent of 10 µM SAHA response;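 active = activation above the average of all compounds screened plus 3 SD, cutoff fixed separately per campaign, cut at about 7.5% in these data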;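 note: 0% = DMSO wells and 100% = 10 µM SAHA wells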
DAX1 inh-1 – DAX1 (NR0B1) inhibition, primary screen | HEK293T StAR-luciferase reporter, SF-1/DAX-1 repression relief | 370,000 tested, 1.1% active | inhibition, % at 6.8 µM;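 active = inhibition above the mean over all tested compounds plus 3 SD, cut at about 3.6% in these data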;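 note: 0% = DAX-1 cells with DMSO and 100% = cells lacking DAX-1 with DMSO; higher inhibition means more luminescence from relief of DAX-1 repression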
hgDAF12 agonist – agonists of H. glycines DAF-12 nuclear receptor. HEK293 GAL4-hgDAF12 UAS-luciferase reporter, agonist luminescence; normalized to butyrate control. activation, % at 6.8 µM. 370,000 tested, 1.8% active;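 active = activation above a cutoff set at the mean of all screened compounds plus 3 SD, cut at about 10% in these data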;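 note: 0% = DMSO wells and 100% = sodium butyrate wells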
DAX1 inh-2 – inhibits human nuclear receptor DAX1; 340,000 tested, 0.99% active; AID 504766; HEK293 Gal4-DAX1 luciferase reporter, luminescence; inhibition, % at 6.75 µM;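 active = inhibition above the mean over all tested compounds plus 3 SD, cut at about 4.2% in these data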;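 note: 0% = DAX1-transfected cells with DMSO and 100% = empty-vector control cells with DMSO; inhibition shows as a rise in luminescence from relieved DAX1 repression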
Target sequence (P51843 207-470 limits assumed): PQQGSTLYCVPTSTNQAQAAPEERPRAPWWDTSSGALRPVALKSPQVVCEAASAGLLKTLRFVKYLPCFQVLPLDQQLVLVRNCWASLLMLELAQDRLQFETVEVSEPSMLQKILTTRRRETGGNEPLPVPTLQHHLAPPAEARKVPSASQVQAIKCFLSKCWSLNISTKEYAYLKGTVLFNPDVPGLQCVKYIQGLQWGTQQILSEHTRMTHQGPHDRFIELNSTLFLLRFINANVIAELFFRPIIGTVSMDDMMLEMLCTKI
hcDAF12 agonist – activators of H. contortus DAF-12 nuclear receptor. activation, % at 6.8 µM. 370,000 tested, 1.4% active. HEK293 hcDAF-12 lit1-tk-luc reporter, luminescence; 0% DMSO, 100% Δ7-dafachronic acid;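 active = activation above the mean of all tested compounds plus 3 SD, cut at about 5.5% in these data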;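 note: 100% = response to 3 µM Δ7-dafachronic acid high control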
ssDAF12 agonist – activators of S. stercoralis DAF-12 nuclear receptor; activation, % at 6.8 µM; HEK293 ssDAF-12/GRIP1 lit1-tk-luc reporter, luminescence; % of 3 µM dafachronic acid response; 370,000 tested, 1% active;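 active = activation above the mean over all tested compounds plus 3 SD, cut at about 0.9% in these data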;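 note: 0% = DMSO-only wells and 100% = 3 µM delta7-dafachronic acid wells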
DAX1 conf – confirmation of human DAX1 (NR0B1) inhibitors. shares compounds with DAX1 inh-1. HEK293T StAR-promoter luciferase reporter, SF-1/DAX-1 repression. inhibition, % at 6.8 µM. 2,400 tested, 87% active. AID 652134;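 active = inhibition above the average of every tested compound plus 3 SD, cut at about 3.8% in these data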;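 note: 0% = DAX-1 cells with DMSO and 100% = no DAX-1 control cells with DMSO; active compounds raise luminescence by relieving repression of the StAR reporter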
SF1 AF2mut Luc – counter-screen for DAX1 inhibitors: nonselective inhibitors with SF-1 AF2 mutant; shares compounds with DAX1 inh-1; HEK293 StAR-luciferase, luminescence; inhibition, % at 6.8 µM; 2,400 tested, 78% active; AID 652136;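 active = inhibition above the mean of all tested compounds plus 3 SD, cut at about 3% in these data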;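 note: 0% = DAX-1 transfected cells with DMSO and 100% = cells without DAX-1 with DMSO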
Active calls of the source: *; · = not tested or not shown. Sampled rows, rich in hits. Any-hit rate of the full collection: about 4.5%.

SMILES	FXN GAA850 act	DAX1 inh-1	hgDAF12 agonist	DAX1 inh-2	hcDAF12 agonist	ssDAF12 agonist	DAX1 conf	SF1 AF2mut Luc
CCN(c1ccc(OCC(=O)OCC(=O)c2c(N)n(C)c(=O)n(C)c2=O)cc1)S(=O)(=O)c1ccccc1	-2	5.2*	-1	0	-1	-1	2	2
Cc1ccc(OCc2cc(C(=O)N3CCN(C4CCCCC4)CC3)no2)cc1C	6	6.4*	4	2	2	-1	6.5*	4.1*
O=C(NNC(=S)Nc1ccc(F)cc1)C1[C@H]2CCCC[C@@H]12 (stereo partly specified)	-1	0	1	·	0	-2	·	·
Cc1cc(NC(=O)CSc2nnc(-c3cccc(F)c3)n2N)no1	2	5.2*	-2	0	-1	-1	2	2
O=C(Nc1ccc(Br)cc1)NC1CCCCCCC1	3	5.1*	11*	2	1	0	9.1*	6.0*
COCCn1c(/C=C/c2ccccc2)nc2ccccc21	2	9.8*	11*	1	3	0	9.7*	3.5*
Cc1ccc(/C=N/N2CCN(Cc3ccccc3)CC2)cc1	3	-1	1	0	-2	-1	·	·
CC(OC(=O)C1=COCCO1)C(=O)Nc1ccccc1C#N (stereo unspecified)	1	1	-3	1	-1	-1	·	·
COc1ccc2c(c1)CCCN2C(=O)C1CCCN(S(=O)(=O)c2cccc3ccccc23)C1 (stereo unspecified)	·	1	-5	·	-5	-2	·	·
OCC1OC(Oc2c[nH]c3ccccc23)C(O)C(O)C1O (stereo unspecified)	-1	-2	-2	-1	4	0	·	·
COc1ccc(NS(=O)(=O)c2cccc(C(=O)NCC3(N4CCCCC4)CCCCC3)c2)cc1	1	7.8*	4	1	1	-1	10*	5.4*
CC(C)C[C@@H](CN1CCCC1CN1C(=S)NC[C@@H]1Cc1ccc(O)cc1)N1C[C@H](Cc2ccc(O)cc2)N(CC2CCCCCC2)C1=S (stereo partly specified)	-2	6.3*	3	-1	0	-2	1	1
O=C(CCNC(=O)c1ccc([N+](=O)[O-])cc1)NCCC1=CCCCC1	2	0	-1	0	-1	0	·	·
O=C1C(=Cc2cccc(Cl)c2)CCc2ccccc21	·	1	7	·	1	-1	·	·
CCOc1ccc(C(=O)O/N=C(\N)c2ccccn2)cc1OCC	4	6.3*	12*	1	2	0	3	4.5*
O=C(CCNC(=O)c1ccc(Cl)cc1)NCCC1=CCCCC1	5	5.4*	9	1	1	0	5.8*	5.8*
Cc1ccc(NC(=O)NCCN2C(=O)C3C4C=CC(C4)C3C2=O)cc1 (stereo unspecified)	3	5.1*	10	5.8*	6.5*	-1	13*	6.1*
Cc1ccc(NC(=O)Nc2ccc3c(c2)OCO3)c(OC(F)F)c1	4	5.7*	9	2	1	0	9.1*	7.1*
Cc1cc(NC(=O)CSc2ccc(-c3ccc(Br)cc3)nn2)no1	4	5.3*	7	1	3	0	0	0
COc1ccc2oc(C(=O)NCCc3ccccc3)c(C)c2c1	-3	5.2*	3	-2	3	-1	7.1*	0
Cc1nc2ccc(NC(=O)Cc3ccccc3F)cc2s1	5	5.3*	9	2	4	0	11*	6.9*
COc1cc2c(c(OC)c1OC)-c1ccc(NC(=O)c3ccc(F)cc3)c(=O)cc1[C@@H](NC(C)=O)CC2	-1	0	-2	-1	1	0	·	·
C/C(=N\NC(=O)c1ccco1)c1ccc(NC(=O)c2cccs2)cc1	2	4.7*	11*	1	2	0	-1	-1
Fc1ccccc1-c1n[nH]c(=S)n1N=Cc1cccc(OCc2ccccc2)c1	·	-2	0	·	-4	-1	·	·
COc1ccc(NC(=O)c2ccc3nc[nH]c3c2)cc1	3	1	6	0	1	-1	·	·
SMILES	FXN GAA850 act	DAX1 inh-1	hgDAF12 agonist	DAX1 inh-2	hcDAF12 agonist	ssDAF12 agonist	DAX1 conf	SF1 AF2mut Luc
Cc1ccc2nc(-c3cccc(Cl)c3)c(Cc3cccc(F)c3)n2c1	·	4.8*	5	·	2	-1	2	2
CCc1ccc(N2CC34C=CC(O3)C(C(=O)OC(C)C)C4C2=O)cc1 (stereo unspecified)	0	0	0	1	-1	-1	·	·
O=C(C1CCC1)N1CCc2cc(S(=O)(=O)C3CCN(Cc4ccc(F)cc4)CC3)ccc21	·	0	1	·	-1	-1	·	·
O=C(COc1ccccc1)Nc1cccc(-c2ccc(N3CCOCC3)nn2)c1	4	7.9*	13*	0	3	0	5.3*	2
COc1cccc(-c2csc(NC(=O)C3CC3)n2)c1	4	5.2*	12*	2	5	-1	7.0*	5.8*
CC(C)CCn1c(=O)c2ccccc2n2c(CCC(=O)NCC3CCCO3)nnc12 (stereo unspecified)	-1	-2	-3	0	-1	-1	·	·
Cc1cc(NC(=O)c2ccco2)sc1C	3	4.5*	7	1	5.7*	1	6.4*	4.5*
O=C(NCCc1ccc(F)cc1)NC12CC3CC(CC(C3)C1)C2	7	8.3*	9	1	5	0	10*	7.6*
COC(=O)C1CN(Cc2ccc(Cl)cc2)CCS(=O)(=O)N1Cc1cn(Cc2ccc(F)cc2)nn1 (stereo unspecified)	·	-1	-1	·	-3	-1	·	·
O=C(C[C@H]1C[C@H](C(=O)N2CCCCC2)[C@@]2(CCc3ccccc3)c3[nH]c4ccc(Cl)cc4c3CCN2C1=O)NCCC1=CCCCC1	1	0	0	0	0	0	·	·
COc1ccccc1N1CCN(S(=O)(=O)CCNC(=O)C2CCCC2)CC1	2	-2	-2	1	-1	0	·	·
Cc1ccc(O)c(NC(=O)c2ccc3c(c2)C(=O)N(Cc2ccco2)C3=O)c1	-1	1	-1	0	-1	-1	·	·
O=C(Nc1ccc2c(c1)nc1n2CCSC1)c1ccccc1	1	5.9*	12*	-1	2	0	13*	8.6*
Cc1ccc(-c2c(C)sc(=NC(=O)c3ccco3)n2C)cc1	5	5.2*	9	1	2	0	6.8*	3.0*
CC1CCN(c2ccc(-c3cccc(NC(=O)c4ccco4)c3)nn2)CC1	0	8.0*	10	-1	3	0	11*	3.4*
Nc1ccccc1N=c1ssnc1Cl	2	1	7	0	6	-1	·	·
